Compound activity as filed in PubChem BioAssay.
The entries come from a sample that favours hits as a whole.
TbREL1 inh: TbREL1 inhibition, primary screen; 0.49% of 89,000 active; P86926; TbREL1 RNA ligation, FRET fluorescence; inhibition, % at 9.66 µM;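 active = inhibition above the mean inhibition across all screened compounds plus 3 SD, cut at about 11% in these data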;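 also: 0% = plate median of test wells and 100% = NSC42067 control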
Target sequence (P86926 whole entry, looked up): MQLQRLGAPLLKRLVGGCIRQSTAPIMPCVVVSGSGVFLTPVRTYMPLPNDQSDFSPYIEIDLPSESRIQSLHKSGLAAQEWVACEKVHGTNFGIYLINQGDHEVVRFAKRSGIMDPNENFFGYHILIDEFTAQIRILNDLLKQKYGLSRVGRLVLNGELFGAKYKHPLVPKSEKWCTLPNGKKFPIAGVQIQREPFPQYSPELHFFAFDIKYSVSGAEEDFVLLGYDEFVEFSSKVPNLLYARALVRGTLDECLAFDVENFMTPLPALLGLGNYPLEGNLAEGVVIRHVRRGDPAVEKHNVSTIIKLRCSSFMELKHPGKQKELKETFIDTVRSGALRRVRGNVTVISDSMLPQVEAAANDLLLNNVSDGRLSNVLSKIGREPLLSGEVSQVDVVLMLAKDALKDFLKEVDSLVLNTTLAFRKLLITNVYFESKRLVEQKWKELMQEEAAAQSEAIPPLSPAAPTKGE
TbREL1 confirm: TbREL1 inhibition, confirmation; shares compounds with TbREL1 inh; TbREL1 RNA ligation, FRET fluorescence; inhibition, % at 9.66 µM; 37% of 390 active; AID 1117282;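 active = mean inhibition across replicates above a set limit taken from the earlier primary screen, cut at about 11% in these data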;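 also: 0% = REL1 with substrate and DMSO and 100% = REL1 plus control inhibitor NSC42067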
Numbers without * were called inactive.

SMILES	TbREL1 inh	others
CCc1ccc2nc(N(CCCN(C)C)C(=O)c3ccc(S(=O)(=O)N4CCCC4)cc3)sc2c1	10
CCCC[C@H]1C2CC(OC(=O)Nc3ccc(C)cc3)C(C2)[C@H]2CCCCN21 (some centres not stated)	-1
O=C(CN1C(=O)c2ccccc2C1=O)Nc1cc([N+](=O)[O-])ccc1O	0
Nc1[nH]c(C(=O)c2ccc(Br)cc2)c(-c2ccc(Br)cc2)c1C(=O)N1CCCCC1	-3
O=C1CC(N2CCN(S(=O)(=O)c3ccccc3F)CC2)C(=O)N1c1ccccc1F (configuration not stated)	11*	TbREL1 confirm=-3
Cc1cc(Cl)c(OCCCn2cncn2)c(Br)c1	-1
Cc1nc2sc(C(=O)NCc3ccc4c(c3)OCO4)c(N)c2c(C)c1Cl	3
O=C(Nc1ccc(C(O)(C(F)(F)F)C(F)(F)F)cc1)c1ccc(F)cc1F	2
CCC(C)N(C(C)CC)S(=O)(=O)c1ccc2[nH]c(=O)oc2c1 (configuration not stated)	2
COc1ccc([C@H]2OC(=O)C[C@H]2C(=O)N2CCCC2)cc1OC	1
COC(=O)C1=C(C)N(CC(C)C)C(=S)NC1c1cccc(F)c1 (configuration not stated)	-5
O=C(CSc1nnc(Cn2c(=O)sc3ccccc32)n1-c1ccccc1)N1CCCC1	1
CN(C)CCCN(C(=O)c1ccc(C(=O)c2ccccc2)cc1)c1nc2c(F)cccc2s1	4
NC(=O)c1ncn([C@@H]2O[C@H](C(=O)N[C@H](Cc3c[nH]c4ccccc34)C(=O)N3CCN(CC(=O)N4CCCC4)CC3)[C@@H](O)[C@H]2O)n1	-4
O=C(c1ccc([N+](=O)[O-])cc1)N1CCN(C(=O)c2cccnc2)CC1	-2
CCOc1ccc(CCNC(=O)C2CCCN(S(=O)(=O)N3CCCCC3)C2)cc1OCC (configuration not stated)	-1
CC(=O)c1cnc(N(C)C)s1	0
O=C(Nc1ccc(F)cc1)Nc1c(-c2ccc(F)cc2)nc2ncccn12	6
Cc1ccccc1CN1CCCCC(NC(=O)c2ccccc2C(F)(F)F)C1=O (configuration not stated)	-2
COc1cccc(-c2nnc(SCC(=O)Nc3cccc4ccccc34)n2Cc2ccco2)c1	2
Nc1ccc2nc(-c3ccccn3)[nH]c2c1	0
O=C(O)CCc1ccc(-c2ccccc2)n1CC(=O)O	-3
CCOc1cc(NC(=O)C2CCCO2)c(OCC)cc1NC(=O)C1CC1 (configuration not stated)	0
CC(C)(C)c1ccc(C(=O)Nc2cc(Cl)c(Cl)cc2C(=O)O)cc1	-2
O=C1CC(N2CCN(S(=O)(=O)c3ccccc3)CC2)C(=O)N1c1ccccc1 (configuration not stated)	2
SMILES	TbREL1 inh	others
CCOC(=O)CNC(=O)CSc1nnc(-c2ccc(C(C)(C)C)cc2)n1-c1ccc(Cl)cc1	5
O=C(OCC#CCSc1nnc(-c2cc3ccccc3cc2O)o1)c1ccc(F)cc1	-3
Cc1nnc(SCC(=O)NC2CCCc3c2cnn3-c2ccc(F)cc2F)o1 (configuration not stated)	-1
O=C1COc2ccccc2C(c2nnnn2Cc2ccccc2)N1Cc1cccs1 (configuration not stated)	0
CCN=C1NC(c2ccc(C(F)(F)F)cc2)C(C(=O)OC)=C(C)N1Cc1ccccc1C(F)(F)F (configuration not stated)	11*	TbREL1 confirm=12*
COC(=O)[C@]12C[C@H](CC(=O)NCCCCc3ccccc3)C(=O)N(CCc3ccc(OC)c(OC)c3)C1=C[C@H](C(C)C)O[C@@H]2C1CC1	5
O=C(OCc1cn(Cc2ccccc2F)nn1)N1CCOCC1	6
CCCCCCSc1ccc(-c2nc3ccc(Cl)cn3c2NCCCC)cc1OC	-1
COC(=O)[C@]12C[C@H](CC(=O)N3CCN(C(=O)C4CC4)CC3)C(=O)N(Cc3ccc(Cl)cc3Cl)C1=C[C@H](C(C)C)O[C@@H]2C1CC1	-3
COC(=O)C1=C(C)N(Cc2ccc(C(F)(F)F)cc2)C(=NCc2ccc(C(F)(F)F)cc2)NC1c1ccccc1C(F)(F)F (configuration not stated)	17*	TbREL1 confirm=24*
CCC[C@H]1[C@@H](OC(=O)NCc2ccc(Cl)c(Cl)c2)CC[C@@]23CCCN2C(=O)CCC[C@@H]13	13*	TbREL1 confirm=0
S=C1NC[C@H](Cc2ccccc2)N1CC1CCN(CCCC2CCCCC2)CC1	-8
COc1ccc(CSc2nnc(SCC(=O)Nc3ccc(S(N)(=O)=O)cc3)s2)cc1	0
C[C@H]1[C@@H](OC(=O)NCc2cccs2)CC[C@@]23CCCN2C(=O)CCC[C@@H]13	4
COc1ccc(OC)c(S(=O)(=O)Nc2ccc(C(=O)Nc3cc(C)on3)cc2)c1	5
COCCNCCOCCOc1ccc(Cl)c(C)c1	6
CC(C)c1ccc(NC(=O)NCc2ccc3c(c2)OCO3)cc1	1
O=S(=O)(c1ccc(Br)cc1)N1CCN=C1SCc1cccc(F)c1	11*	TbREL1 confirm=3
CC(C)(C)c1ccc(C(=O)Nc2ccc(Cl)cc2)cc1	2
O=C(OCc1cn(Cc2cccc(F)c2F)nn1)N1CCCC1	-1
O=C(c1ccc(F)cc1)n1ccc2ccc(-c3ccc4ccn(Cc5ccccc5)c4c3)cc21	10
CCC[C@H]1[C@@H](NC(=O)c2ccc(N(C)C)cc2)CC[C@@]23CCCN2C(=O)CCC[C@@H]13	-5
CC(C)Nc1nc(NCCOc2ccccc2)c2sccc2n1	14*	TbREL1 confirm=7
NC(=O)c1ccccc1-c1noc(-c2ccccc2F)n1	4
CCC[C@H]1[C@@H](NCc2ccccc2)CC[C@@]23CCCN2C(=O)CCC[C@@H]13	-3
SMILES	TbREL1 inh	others
COC(=O)C1=C(C)N(C)C(=NCc2cccc(C(F)(F)F)c2)NC1c1ccccc1C(F)(F)F (configuration not stated)	11
COC(=O)C1=C(C)N(Cc2ccccc2C(F)(F)F)C(=NCc2ccccc2)NC1c1ccc(Cl)cc1 (configuration not stated)	14*	TbREL1 confirm=16*
CC(=O)NS(=O)(=O)c1ccc(NC(=O)/C=C/c2ccco2)cc1	15*	TbREL1 confirm=12*
CCc1nccn1CC(=O)c1ccc(O)c(O)c1	-1
C=Cc1ccc(C(=O)N(Cc2ccc(F)cc2)C(C(=O)N(C)C2CCCC2)c2ccc(OC)c(OC)c2)cc1 (configuration not stated)	-3
CCn1c(=O)n2n(c1=O)[C@H]1C[N+](Cc3ccc4c(c3)OCO4)=C(N)NC1=C(C)C2	6
CC(NCC(=O)Nc1ccccc1C(=O)NC1CC1)c1ccc(S(N)(=O)=O)cc1 (configuration not stated)	17*	TbREL1 confirm=6
CCCC1CCC2(CCCN2CCOC(=O)Nc2ccccc2)CC1 (configuration not stated)	-1
O=C(NCc1ccc(OC(F)(F)F)cc1)c1cccc2c1C(=O)c1ccc(N3CCCCC3)cc1S2(=O)=O	5
COc1ccc(-c2oc3ncnc(N)c3c2-c2ccccc2)cc1	4
O=C(O[C@H]1CC[C@@]23CCCN2C(=O)CCC[C@H]3C1)N1CCOCC1	14*	TbREL1 confirm=0
O=C(Cc1ccccc1)NC1CCCc2c1cnn2-c1ccc(F)cc1F (configuration not stated)	11*	TbREL1 confirm=2
COc1cc(NC(=O)c2cc(C)on2)cc(C(=O)Nc2cccc(C(F)(F)F)c2)c1	7
O=C(c1cccnc1)N1CCN(Cc2cccc(Br)c2)CC1	11*	TbREL1 confirm=6
COCCCN1C(=O)C(CC(=O)NC2CCCCC2)CC(C(=O)N(C(C)C)C(C)C)=C1C (configuration not stated)	-2
COC(=O)C(Cc1ccc(O)cc1)NC(=O)Cn1cc(C)c(=O)[nH]c1=O (configuration not stated)	11*	TbREL1 confirm=3
COC(=O)C1=C(C)N(Cc2ccccc2)C(=S)NC1c1ccc(Cl)cc1 (configuration not stated)	-8
